CHT inh: human CHT choline transport inhibition; actives 0.86% (n = 310,000); CHT-expressing cells, membrane potential dye, choline response; hits give low values; B-score at 10 µM;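 active means B-score over 3 SD under the library average, and starting fluorescence ratio not unusually high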;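 further: choline stimulus applied at its EC90 after an EC20 pre-addition; B-score computed on integrated fluorescence ratio after choline addition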
ANO1 block: blocks the mouse calcium-activated chloride channel TMEM16A. actives 1.2% (n = 310,000). Q8BHY3. HEK293 TMEM16A/YFP iodide influx fluorescence, ionomycin. normalized B-score (activity score, 25-100; higher = stronger inhibition) at 10 µM. AID 588511;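 active means ratio plate-corrected score three or more library SD toward inhibition, starting fluorescence score within five deviations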;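 further: score derived from kinetic fluorescence span divided by baseline fluorescence per well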
Target sequence (Q8BHY3 whole entry, looked up): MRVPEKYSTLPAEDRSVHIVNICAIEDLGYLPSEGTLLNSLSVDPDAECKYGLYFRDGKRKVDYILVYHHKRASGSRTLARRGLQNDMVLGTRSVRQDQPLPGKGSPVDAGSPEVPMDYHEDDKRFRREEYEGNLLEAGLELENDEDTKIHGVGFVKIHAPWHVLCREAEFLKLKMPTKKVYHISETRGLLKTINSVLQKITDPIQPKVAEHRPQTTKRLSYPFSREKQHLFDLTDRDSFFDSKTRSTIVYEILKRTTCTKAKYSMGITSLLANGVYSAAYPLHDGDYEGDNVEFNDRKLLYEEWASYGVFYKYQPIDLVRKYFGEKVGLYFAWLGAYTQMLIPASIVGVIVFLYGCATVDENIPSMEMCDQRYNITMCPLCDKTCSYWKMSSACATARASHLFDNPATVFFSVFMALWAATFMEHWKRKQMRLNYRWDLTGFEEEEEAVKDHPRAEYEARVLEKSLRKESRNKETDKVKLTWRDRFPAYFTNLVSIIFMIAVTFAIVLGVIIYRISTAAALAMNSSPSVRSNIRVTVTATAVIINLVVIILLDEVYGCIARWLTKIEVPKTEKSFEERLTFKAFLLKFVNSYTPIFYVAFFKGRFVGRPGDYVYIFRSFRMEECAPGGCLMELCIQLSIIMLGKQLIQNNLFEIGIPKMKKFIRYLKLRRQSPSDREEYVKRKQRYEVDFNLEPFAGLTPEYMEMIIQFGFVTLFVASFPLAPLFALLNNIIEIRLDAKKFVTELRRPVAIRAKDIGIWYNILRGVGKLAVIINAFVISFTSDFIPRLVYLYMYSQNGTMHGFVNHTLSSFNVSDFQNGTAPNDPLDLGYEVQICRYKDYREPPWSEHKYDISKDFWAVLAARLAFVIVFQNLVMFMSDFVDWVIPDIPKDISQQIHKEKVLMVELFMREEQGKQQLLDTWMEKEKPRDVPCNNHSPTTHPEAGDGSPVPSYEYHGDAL
CHT allo act: human CHT allosteric activation. Q9GZV3. actives 0.49% (n = 310,000). CHT-expressing cells, membrane potential dye, choline EC20; hits give high values; LV-AA mutant CHT in HEK293 cells. B-score at 10 µM. AID 488977;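 active means initial fluorescence not abnormally high and integrated response B-score, plate-corrected, over 3 SD above library mean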
TMEM16A act: activates or potentiates the mouse TMEM16A chloride channel; B-score at 10 µM; actives 0.3% (n = 340,000); AID 623877; HEK293 TMEM16A/YFP-H148Q/I152L, iodide quench fluorescence; hits give low values; Q8BHY3;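 active means fluorescence-ratio B-score plate-corrected deviation score at least 3 library SD below zero, with starting fluorescence score within 5 deviations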;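 further: channel opened by trigger with iodide after compound preincubation; score built on the fluorescence ratio of max minus min over baseline; more negative score means more quench and so TMEM16A activation or potentiation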
CHT block conf: confirmation of human choline transporter CHT inhibitors | shares compounds with CHT inh | CHT-expressing cells, choline membrane potential dye; LV-to-AA substituted CHT, HEK293 cells | CHT activity remaining % of control (hits give low values), % at 10 µM | actives 70% (n = 2,400);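 active means choline transporter activity left, mean of duplicates at 10 µM, below buffer-only control mean minus 3 SD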;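 further: depolarization triggered by choline at its EC90 following an EC20 pre-addition; 0% = hemicholinium-3 full block and 100% = buffer-only control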
HEK293 CHT ctr: activity in parental HEK293 cells lacking CHT; shares compounds with CHT inh; membrane potential dye, choline response; active = decrease or increase beyond buffer ±3SD; membrane potential ratio readout (active if shifted either direction beyond buffer ±3SD; no single direction) at 10 µM; actives 4% (n = 2,400); AID 493222;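 further: parental cells lack the transporter so any hit is non-specific; ratio is peak minus trough fluorescence over baseline after EC90 choline challenge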
Active calls of the source: *; i = inactive; · = no result given. An excerpt weighted towards active compounds, which were near 2.3% of everything screened.

SMILES	CHT inh	ANO1 block	CHT allo act	TMEM16A act	CHT block conf	HEK293 CHT ctr
COc1ccc(C(CNC(=O)c2cccc(S(=O)(=O)Nc3ccc(C)cc3)c2)N2CCCCC2)cc1 (centres undefined)	-14*	i	i	i	12%*	i
CC(O)c1cccc(NC(=O)CC(c2ccccc2)c2ccccc2)c1 (centres undefined)	-7.5*	i	i	i	45%*	i
N#CCCCCN1c2cccc3cccc(c23)S1(=O)=O	i	i	i	i	·	·
Cc1cccc(OCCCC(=O)N2CCCCCC2)c1C	i	i	i	i	·	·
Clc1ccccc1OCc1nc(-c2ccncc2)no1	-6.4*	i	i	i	16%*	-11*
Cc1ccc2c(c1)N(C(=O)CCC(=O)NCCN1CCOCC1)CC(C)O2 (centres undefined)	i	i	i	i	·	·
COc1cc(NC(=O)CN(C)S(=O)(=O)c2ccc3c(c2)CC(C)N3C(C)=O)cc(OC)c1 (centres undefined)	i	i	i	i	·	·
Cn1c(SCc2nc(-c3cccs3)no2)nnc1C1CCCCC1	-7.2*	i	i	i	i	i
CC(C)c1ccc(S(=O)(=O)N2CCC(C(=O)N3CCN(c4cccc(Cl)c4)CC3)CC2)cc1	·	·	·	i	·	·
O=C(CSCc1nc2ccccc2[nH]1)N1CCN(c2cccc(Cl)c2)CC1	i	i	i	i	·	·
CCN1CCN(C(=O)c2ccc3nc(-c4ccccc4)c(-c4ccccc4)nc3c2)CC1	-7*	i	i	i	22%*	i
Cc1cc(C)n2c(SCc3nnc(-c4cccs4)o3)nnc2n1	i	i	i	i	·	·
CCc1nnc(NS(=O)(=O)c2ccc(NC(=O)COc3ccc4ccccc4c3)cc2)s1	-5.8*	i	i	i	i	i
Cc1ccc(C(C)NC(=O)C2CCCC2)cc1C (centres undefined)	-5.4*	i	i	i	44%*	i
Cc1cc(NC(=O)C(C)Sc2nc(-c3cccs3)nc3ccccc23)no1 (centres undefined)	·	·	·	i	·	·
C=C(C)C(=O)Nc1ccc(OC(F)(F)C(F)F)c(NC(=O)C(=C)C)c1	i	i	i	i	·	·
Fc1ccc(-c2nnc(SCc3ncc(-c4ccccc4)o3)n2CC2CCCO2)cc1 (centres undefined)	-5.9*	i	i	i	i	i
COc1ccc(C(CCNCc2ccc(N(C)C)cc2)c2ccccc2OC)cc1 (centres undefined)	i	i	i	i	·	·
COc1cccc(-c2nnc(NC(=O)c3cccc(F)c3)o2)c1	i	i	i	i	·	·
CS(=O)(=O)c1ccc(C(=O)OCC(=O)Nc2cccc(S(=O)(=O)N3CCCC3)c2)cc1	i	i	i	i	·	·
Cc1ccc(-n2c(C)cc(=O)cc2C)c(C)c1	-5*	i	i	i	34%*	i
Oc1c(Br)cc(Br)cc1C=Nc1ccc2[nH]ncc2c1	-5.6*	i	i	i	65%*	i
CCCC(=O)Oc1ccc(N(C(=O)CCC)S(=O)(=O)c2cccs2)cc1	-5.7*	i	i	i	i	i
COc1ccc(S(=O)(=O)Cc2ccc(C(=O)N3CCN(c4cccc(C)c4)C(C)C3)o2)cc1 (centres undefined)	-5.4*	i	i	i	i	i
COc1ccc(-n2nc(C(=O)N(C)C)nc2-c2ccccc2)cc1	i	i	i	i	·	·
SMILES	CHT inh	ANO1 block	CHT allo act	TMEM16A act	CHT block conf	HEK293 CHT ctr
NC(=O)C1CCN(C(=O)CCNS(=O)(=O)c2ccccc2F)CC1	·	·	·	i	·	·
Cc1ccc(S(=O)(=O)Nn2c(C)ccc2C)cc1	i	i	i	i	·	·
O=C(Cc1ccccc1F)c1ccc(O)cc1O	-6.2*	i	i	i	45%*	i
CC1C(=O)N(c2ccc(S(=O)(=O)N(C)C)cc2)C1(/C=C/c1ccccc1)C(=O)NC1CCCC1 (centres undefined)	-6.8*	i	i	i	i	i
O=C(NCCCO)C(=O)Nc1cc2c3c(c1)CCC(=O)N3CCC2	i	i	i	i	·	·
CCCc1cc(NCCN(C)C)n2c(nc3ccccc32)c1C#N	-6.1*	i	i	i	51%*	i
